Records with an inconclusive call do not appear. Calls of active or inactive are those of the source. The calls were made as follows: active = hit-call score of the fitted dose curve at least 0.9, where 1 is the maximum; inconclusive = response in the unintended direction; inactive = score below 0.9.
Assay: ATG_GAL4_TRANS: Attagene TRANS-FACTORIAL HepG2 Assay for GAL4 (Internal Marker) (AID 2282976)
Conditions: HepG2 Attagene TRANS GAL4 internal marker reporter
Method: ATG_TRANS is a cell-based, multiplexed-readout assay that uses HepG2, a human liver cell line, with measurements taken at 24 hours after chemical dosing in a 24-well plate.ATG_GAL4_TRANS is one of 30 assay component(s) measured or calculated from the ATG_TRANS assay. It is designed to make measurements of mRNA induction, a form of inducible reporter, as detected with fluorescence intensity signals by Reverse transcription polymerase chain reaction (RT-PCR) and Capillary electrophoresis technology.Data from the assay component ATG_GAL4_TRANS was analyzed into 1 assay endpoint. This assay endpoint, ATG_GAL4_TRANS, was analyzed in the positive analysis fitting direction relative to DMSO as the negative control and baseline of activity. Using a type of inducible reporter, measures of mRNA for gain-of-signal activity can be used to understand the background control at the transcription factor-level as they relate to the gene . Furthermore, this assay endpoint can be referred to as a secondary readout, because this assay has produced multiple assay endpoints where this one serves a background control function. To generalize the intended target to other relatable targets, this assay endpoint is annotated to the background measurement intended target family, where the subfamily is baseline control.
Human liver HepG2 cells are transiently transfected with multiple reporter transcription units (MRTUs) in 6-well plates using FuGene 6 reagent (Roche; 3 ml FuGene/1 mg DNA). The MRTU constructs are regulated by a cis-regulating element (promoter). […] A major difference between the CIS and TRANS system is that in CIS activities of endogenous TFs are measured, whereas the TRANS assay evaluates changes in activities of exogenous, chimeric NR-Gal4 proteins. […] At the end of 24 hour incubation, total RNA was isolated using TriZol reagent (Invitrogen). The isolated RNA is then reverse-transcribed using oligo(dT) primer and Mo-MLV reverse transcriptase (Invitrogen) with DNAse I (Ambion) treatment for 30 min. The one-tenth of the produced cDNA was amplified by PCR using Taq DNA polymerase (Invitrogen) and two reporter sequence-specific primers. The PCR products were fluorescently labeled by primer extension with 6-arboxyfluorescein (6-FAM) 5'-labeled reporter sequence-specific primer (2 min at 95 C, 20 s at 68 C and 10 min at 72 C) and these products were digested with 5U of HpaI (New England Biolabs) for 2h at 37 C. The fragments were purified using Qiaquick PCR columns (Qiagen), analyzed on an ABI 3130xL genetic analyzer (Applied Biosystems) with peak positions identified by using a set of X-rhodamine (ROX)-labeled MapMarker1000 molecular weight standards (BioVentures). The raw capillary electrophoresis data was processed using Attagraph software (Attagene).

Question: Which outcome does the source give for `CC(=O)N(C)C` here?
Answer: The outcome was “inactive”.

Question: For `CCCCCCCC1CCCC1=O` (stereo not given), which outcome is on record?
Answer: The outcome was “inactive”.

Question: Which outcome does the source give for `CCCCCCCCCCCCCCCCCC(=O)OCCCCCCCCCCCCCC(C)C` here?
Answer: Its outcome is “inactive”.

Question: Which outcome does the source give for `CCCO[Si](OCCC)(OCCC)OCCC` here?
Answer: Its outcome is “inactive”.

Question: Which outcome does the source give for `CC(O)COCC(C)O` (stereo not given) here?
Answer: Its outcome is “inactive”.

Question: Which outcome does the source give for `CCCC[N+](C)(CCCC)CCCC` here?
Answer: Its outcome is “inactive”.

Question: With `CCCCCCCCCO` as the compound, how does the outcome read?
Answer: Its outcome is “inactive”.

Question: For `CCC(C)(CCCC(C)C)OC(C)=O` (stereo not given), which outcome is on record?
Answer: Its outcome is “inactive”.

Question: For `OCCCO`, which outcome is on record?
Answer: The outcome was “inactive”.

Question: Which outcome does the source give for `CCCCCCCCOS(=O)(=O)O` here?
Answer: The outcome was “inactive”.

Question: With `CC(=N[Si](C)(C)C)O[Si](C)(C)C` as the compound, how does the outcome read?
Answer: The outcome was “inactive”.

Question: Which outcome does the source give for `CCCc1ccc(N)cc1` here?
Answer: The outcome was “inactive”.

Question: With `CC/C=C\CCCCO` as the compound, how does the outcome read?
Answer: Its outcome is “inactive”.

Question: For `NC(=O)c1cccnc1`, which outcome is on record?
Answer: The outcome was “inactive”.

Question: For `CCC(C)C1CCCCC1=O` (stereo not given), which outcome is on record?
Answer: The outcome was “inactive”.

Question: For `CCCC1CCOC(C)S1` (stereo not given), which outcome is on record?
Answer: The outcome was “inactive”.

Question: With `CC(CO)c1ccccc1` (stereo not given) as the compound, how does the outcome read?
Answer: Its outcome is “inactive”.

Question: With `CC(C)C(=O)c1ccccc1` as the compound, how does the outcome read?
Answer: The outcome was “inactive”.

Question: With `NS(=O)(=O)c1cc(C(=O)O)c(NCc2ccco2)cc1Cl` as the compound, how does the outcome read?
Answer: The outcome was “inactive”.

Question: With `CCC(C)(C)C1CCC(=O)CC1` as the compound, how does the outcome read?
Answer: Its outcome is “inactive”.

Question: For `Nc1ccc(N)c([N+](=O)[O-])c1`, which outcome is on record?
Answer: The outcome was “inactive”.

Question: With `c1ccc(Cc2ccccc2)cc1` as the compound, how does the outcome read?
Answer: The outcome was “inactive”.

Question: Which outcome does the source give for `CC(C)(O)C(=O)c1ccc(OCCO)cc1` here?
Answer: Its outcome is “inactive”.

Question: For `CCO[Si](CC)(OCC)OCC`, which outcome is on record?
Answer: The outcome was “inactive”.

Question: With `CCCCCCCCCCCCOC(C)=O` as the compound, how does the outcome read?
Answer: The outcome was “inactive”.

Question: Which outcome does the source give for `Cc1ccncc1` here?
Answer: The outcome was “inactive”.

Question: Which outcome does the source give for `CC(C)Cc1ccc(C(C)C(=O)O)cc1` (stereo not given) here?
Answer: Its outcome is “inactive”.

Question: Which outcome does the source give for `CCC(=O)OCC=Cc1ccccc1` here?
Answer: The outcome was “inactive”.

Question: Which outcome does the source give for `CCCCCCCCSCc1cc(C)c(O)c(CSCCCCCCCC)c1` here?
Answer: Its outcome is “inactive”.

Question: Which outcome does the source give for `CC(=O)Nc1cc(S(=O)(=O)O)cc2cc(S(=O)(=O)O)c(N=Nc3ccccc3)c(O)c12` here?
Answer: The outcome was “inactive”.

Question: Which outcome does the source give for `[Na+]` here?
Answer: Its outcome is “inactive”.

Question: Which outcome does the source give for `C1CCCNCC1` here?
Answer: The outcome was “inactive”.

Question: Which outcome does the source give for `CCCCCCCCCCO[C@@H]1O[C@H](CO)[C@@H](O)[C@H](O)[C@H]1O` here?
Answer: The outcome was “inactive”.

Question: Which outcome does the source give for `CC(C)=CCCC(C)=CC(=O)O` here?
Answer: Its outcome is “inactive”.

Question: Which outcome does the source give for `NC(N)=S` here?
Answer: The outcome was “inactive”.

Question: With `O=S(=O)(O)c1cc(S(=O)(=O)O)c2c(N=Nc3ccccc3)c(O)ccc2c1` as the compound, how does the outcome read?
Answer: The outcome was “inactive”.

Question: With `N#CCCCC(C#N)CCC#N` (stereo not given) as the compound, how does the outcome read?
Answer: Its outcome is “inactive”.

Question: Which outcome does the source give for `[Cl][Dy]([Cl])[Cl]` here?
Answer: Its outcome is “inactive”.

Question: For `NC(=O)NC(N)=O`, which outcome is on record?
Answer: The outcome was “inactive”.

Question: For `CCCCCC1CCC(=O)O1` (stereo not given), which outcome is on record?
Answer: The outcome was “inactive”.
